Screening results (PubChem)
HTT aggregate = qHTS Multiplex Assay to Identify Dual Action Probes in a Cell Model of Huntington: Aggregate Formation (GFP); PC12 HttQ103-GFP aggregates, Acumen cytometry, 40 h; Potency, µM (series often up to 46.1 µM), usual class: inhibitors; actives 1.1% (n = 220,000); AID 1688, 2009; note: nearly all actives have a fitted effect of over 60% in size
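Steps: seed 1500 PC12 HTTQ103-GFP cells/well; add tebufenozide, 100 nM final; add compound titration; add ATPLite reagent; quantify GFP aggregates by laser scanning cytometry.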
HTT cytoprotect = qHTS Multiplex Assay to Identify Dual Action Probes in a Cell Model of Huntington: Cytoprotection (ATP); PC12 HTT-Q103 induced, cytoprotection, ATP luminescence, 40 h; Potency, µM (titrated, usually from 56.4 µM), usual class: activators; actives 0.14% (n = 230,000); AID 1471, 2008; note: nearly all actives have a fitted effect of over 45% in size
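Compounds added alongside 100 nM tebufenozide, which induces toxic Q103 huntingtin exon 1-GFP in stable PC12 cells; surviving cells quantified by luminescent ATP measurement. Medium: phenol red-free DMEM, 5% equine and 5% calf serum.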
PNC assembly inh = High Content Assay for Compounds that inhibit the Assembly of the Perinucleolar Compartment; PC3M PTB-GFP, PNC prevalence imaging, 16 h; hits give low values; activity change (PNC), negative = inhibition, % at 10 µM; actives 3.1% (n = 140,000); AID 2417, 2010;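 active = readout at or below -70, meaning at least 70% loss of cells showing the perinucleolar compartment, a nuclear body marking cancer cells; inconclusive = readout between -30 and a set limit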
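Compounds are pinned in duplicate onto adhered PC3M cells stably expressing GFP-tagged PTB and incubated 16 h at 37 C. Cells are then fixed, nuclei stained with Hoechst, and PNC-positive cells counted.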
Hits are given with their value; n = inactive; u = inconclusive; x = not tested or not shown; [ ] = dose if it differs, or a comment. The full list was thinned out, with hits kept by preference. Unless noted, calls come from the whole dose curve; as a rule, active = well fitted curve in the direction sought with a large enough effect; inconclusive = small, poorly fitted or top-dose-only effect, or another doubt; inactive = no such curve, though single readings can be large; an effect the other way counts as inactive or inconclusive.

SMILES	HTT aggregate	HTT cytoprotect	PNC assembly inh
Cc1cccc(CN2CCN(CC(=O)NCc3cccs3)C2=O)c1	n[9.22 µM]	n	u
O=C(CSc1nc(O)cc(=O)n1-c1ccccc1)Nc1ccc2c3c(cccc13)CC2	n	x	n
CCC(NC(=O)Nc1cc(OC)c(OC)c(OC)c1)(C(F)(F)F)C(F)(F)F	n	n	u
Cc1ccc(-c2cc3c(nn2)-c2ccccc2C3=O)cc1	n[9.22 µM]	n[10 µM]	x
CNC(=O)[C@@]1(C)C=C[C@@H](Cc2ccccc2)N1C(C)=O	x	n	x
O=C1CC(c2ccc(Br)cc2)NC(c2ccc(Br)cc2)C1c1ccccc1 (configuration not stated)	n	n[10 µM]	n
Cc1cccc(N2C(S)=C(C#N)C(=O)NC2c2cccs2)c1 (configuration not stated)	n	n[10 µM]	-84
COc1cc(CC(=O)OCC(=O)Nc2ccc([N+](=O)[O-])cc2)cc(OC)c1OC	n	n	x
Cc1ccc(NC2=NCC(=O)N2CCc2ccccc2)cc1C	n	n[10 µM]	n
CCN(CC(=O)NC1CCCC1)S(=O)(=O)c1ccc(C)cc1	n	n	u
Cc1cc(C(=O)OCC(=O)Nc2ccc(F)cc2[N+](=O)[O-])c2ccccc2n1	n	n[10 µM]	n
O=[N+]([O-])c1cc(Cl)cc(/C=N\Nc2ccccn2)c1O	2.24µM	n	n
Cc1ccc(-n2nnnc2-c2ccco2)cc1	n	n[10 µM]	n
N#CC1=C(N)N(c2ccc(F)cc2)C2=C(C1c1ccc(O)cc1)S(=O)(=O)CC2 (configuration not stated)	n	n	x
Cc1ccc(NC(=O)Nc2cccs2)c(Cl)c1	u	n	u
Cc1n[nH]c(=S)n(/N=C/c2ccccn2)c1=O	n	n	n
N#Cc1nc(-c2cccc3ccccc23)oc1NCCN1CCCCC1	n	n	n
CCOC(=O)c1cc(-c2ccc(OC(F)F)cc2)nc2nc(SC)[nH]c(=O)c12	n	n[10 µM]	n
CCCC1=[N+](CC(=O)c2ccccc2)CCn2cccc21	n	n[1.9 µM]	u
Cc1ccc(CN2C(=O)CCSc3ccc(Cl)cc32)cc1	n	n	n
Cc1ccccc1OCC(O)CN (configuration not stated)	n	n[10 µM]	n
Cc1cc(C)c2ccc(N)nc2c1O	8.9µM	n[1.9 µM]	n
NS(=O)(=O)c1ccc(CCNC(=O)CCCCCNc2nc(=S)[nH]c3ccccc23)cc1	n	n[10 µM]	n
CC(Oc1ccc(Cl)cc1Cl)c1nc(-c2ccc(NC(=O)c3cccnc3)cc2)no1 (configuration not stated)	7.9µM	n	u
CCOc1ccc(C(=O)Nc2ccc(NC(=O)c3ccco3)c(Cl)c2)cc1Cl	n	n[10 µM]	n
SMILES	HTT aggregate	HTT cytoprotect	PNC assembly inh
Cc1ccc(/C=N/NC(=O)Cc2cccn2C)s1	n	n[10 µM]	n
Cc1cccc(NC(=S)/N=C(\N)Nc2nc(C)c3cc(C)ccc3n2)c1	n	n[10 µM]	n
C/C(=N\NC(=O)CC1(C)OCCO1)c1cccs1	n	n[10 µM]	-88.4
CN(C)C(=O)N(CCCN1CCOCC1)Cc1cccc2ccccc12	n[9.22 µM]	n[10 µM]	x
CC(C)(C)NC(=O)CCC1COc2ccccc2O1 (configuration not stated)	n	n	n
O=C(/C=C/c1ccc(N2CCCCC2)c([N+](=O)[O-])c1)c1ccc(O)cc1	18µM	n[10 µM]	x
O=C(CSc1nc2c(sc3ccccc32)c(=O)n1Cc1ccco1)NCC1CCCO1 (configuration not stated)	n	n[10 µM]	-89
CC1=C(C)CC(C(=O)N2CCN(C/C=C/c3ccccc3)CC2)C(C(=O)O)C1 (configuration not stated)	n[9.22 µM]	u	x
CCC(=O)NNc1ncnc2c1cnn2-c1ccccc1	n	n	x
Cc1ccc(NC(=O)COc2ccccc2[N+](=O)[O-])nc1	n	n[10 µM]	x
Cc1cccc2sc(NC(=O)C3CCCO3)nc12 (configuration not stated)	n	n	-100
O=C(CC12CC3CC(C1)CC(CC(=O)NC1=NCCS1)(C3)C2)NC1=NCCS1	n	n[0.074 µM]	u
Cc1ccc(S(=O)(=O)NC(=O)Nc2ncn[nH]2)cc1	x	n[10 µM]	x
O=C(NNC1=NCCC1)c1cccc(S(=O)(=O)N2CCOCC2)c1	n	n[10 µM]	n
COc1ccc(NC(=O)c2cc(-c3ccc(OC)c(OC)c3)on2)cc1OC	n[9.22 µM]	n	n
CC(=O)c1c(O)c2ccccc2n(C(C)C)c1=O	13µM	n	x
C=CCn1c(SCc2ccc(OC)cc2)nnc1-c1cccnc1	n	n	n
Cn1c(SCC(=O)N/N=C/c2ccncc2)nc2ccccc21	n[9.22 µM]	n[10 µM]	x
COc1ccccc1OCc1ccc(C(=O)N/N=C/c2ccco2)cc1	n	x	-114
Cc1cc(C)n(/N=C/c2cccs2)c(=O)c1C#N	n	n[10 µM]	-98.0
Cc1ccc(C)c(Nc2ncnc(N)c2[N+](=O)[O-])c1	n	x	-124
Cc1cc[n+](CC(=O)c2ccc(NC(=O)c3ccccc3)cc2)c2ccccc12	u	n	x
Cc1ccccc1-n1c(=O)cc(N2CCC3(CC2)OCCO3)[nH]c1=O	n	n[10 µM]	-119
O=c1cc(-c2ccccc2)nc2nc(CCc3ccccc3)[nH]n12	n	n	-107
CCOC(=O)c1[nH]c2c(c1C)C(=O)CC(c1ccco1)C2 (configuration not stated)	u	n	-108
SMILES	HTT aggregate	HTT cytoprotect	PNC assembly inh
COc1ccc(Cl)cc1NC(=O)C(C)N(C)Cc1cccc(Cl)c1Cl (configuration not stated)	n	n[10 µM]	-101.1
COc1ccc(-c2nnc(SCC(=O)O)n2C)cc1OC	n	n	x
O=C(c1csc2c1CCCC2)N1CCN(c2ccccc2)CC1	n	u	-80
CC1CN(C(=O)C(C)Sc2nc3ccccc3s2)CC(C)O1 (configuration not stated)	n	n	n
N#Cc1cc2sc3nc4ccccc4n3c2cc1C#N	n	n	n
CC(C)Sc1nc2sc(-c3ccccc3)cc2c(=O)n1N	n	n	-106
COc1ccc(CNC(=O)C2CC(=O)N(c3ccc(OCC(=O)N4C(C)CCCC4C)cc3)C2)cc1 (configuration not stated)	n	n	u
CCn1cc(C(=O)Nc2ccc(C)c([N+](=O)[O-])c2)cn1	n	n[10 µM]	-87
Cc1ccc(C)c(NC(=O)c2ccccc2NS(=O)(=O)c2cc([N+](=O)[O-])ccc2C)c1	2.8µM	n[10 µM]	n
O=C(NC(=S)Nc1ccc(N2CCOCC2)cc1)c1cccc([N+](=O)[O-])c1	n	n[0.074 µM]	n
CC1(C)Cc2c(C#N)c(SCC(=O)c3ccccc3)nc(N3CCOCC3)c2CO1	n	n[10 µM]	u
COc1ccc(S(=O)(=O)Nc2ccc(Oc3ncccn3)c(Cl)c2)cc1	n	n	n
O=C1c2ccccc2NC2(CCCC2)N1O	n[1.84 µM]	n	-108
CCCCCSc1nnc(-c2ccccc2N)c(=O)[nH]1	n	x	u
CCCN(Cc1cc2cccc(C)c2[nH]c1=O)C(=O)c1cccc(OC)c1	x	n[0.074 µM]	x
CC(C)(C)Cc1nnc(NS(=O)(=O)c2ccc(F)cc2)s1	n	n	-82.5
CN(C)S(=O)(=O)N1CCN(CC(O)COc2ccc3cc(Br)ccc3c2)CC1 (configuration not stated)	11µM	n[0.074 µM]	u
